# Assay results from the supplement of paper PMC12282887.
# ± gives the standard deviation of the averaged measurements.
# Tests used:
# Test in all cases: promoter activity interaction Z-score (Lux/OD deviation from empty-vector control); higher = stronger promoter induction by the compound
# [1] = test system: E. coli BW25113 ompFp lux reporter
# How it was run: (§1)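 E. coli BW25113 (wild type or marA, soxS or rob deletion) carrying low-copy luxCDABE promoter reporters grew in 40 µl LB Lennox in 384-well plates at 37°C. Each compound was tested at four 1:2 dilutions in biological duplicates. OD600 and luminescence were read every 30 min for 12 h. Areas were taken over 0–8 h (wild type) or 1–9 h (mutants), and wells below 10% of median growth area were removed. The score is the Z-transformed residual of growth-normalised luminescence fitted against the empty-vector control.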
# [2] = test system: E. coli BW25113 robp lux reporter
# How it was run: as §1
# [3] = test system: E. coli BW25113 soxSp lux reporter
# How it was run: as §1
# [4] = test system: E. coli BW25113 tolCp lux reporter
# How it was run: as §1
# [5] = test system: E. coli BW25113 acrABp lux reporter
# How it was run: as §1
# [6] = test system: E. coli BW25113 micFp lux reporter
# How it was run: as §1
# [7] = 0.23 µg/ml, genetic background: Δrob
# [8] = 0.23 µg/ml, genetic background: ΔsoxS
# [9] = 0.46 µg/ml, genetic background: wild type
# [10] = 0.46 µg/ml, genetic background: ΔmarA
# [11] = 0.46 µg/ml, genetic background: Δrob
# [12] = 0.46 µg/ml, genetic background: ΔsoxS
# [13] = 0.11 µg/ml, genetic background: wild type
# [14] = 0.11 µg/ml, genetic background: ΔmarA
# [15] = 0.11 µg/ml, genetic background: Δrob
# [16] = 0.11 µg/ml, genetic background: ΔsoxS
# [17] = 0.23 µg/ml, genetic background: wild type
# [18] = 0.23 µg/ml, genetic background: ΔmarA
# [19] = 0.011 µg/ml, genetic background: wild type
# [20] = 0.011 µg/ml, genetic background: ΔmarA
# [21] = 0.011 µg/ml, genetic background: Δrob
# [22] = 0.011 µg/ml, genetic background: ΔsoxS
# [23] = 0.022 µg/ml, genetic background: wild type
# [24] = 0.022 µg/ml, genetic background: ΔmarA
# [25] = 0.022 µg/ml, genetic background: Δrob
# [26] = 0.022 µg/ml, genetic background: ΔsoxS
# [27] = 0.044 µg/ml, genetic background: wild type
# [28] = 0.044 µg/ml, genetic background: ΔmarA
# [29] = 0.044 µg/ml, genetic background: Δrob
# [30] = 0.044 µg/ml, genetic background: ΔsoxS
structure (smiles),measurement,setting,value
N[C@@H](C(=O)N[C@@H]1C(=O)N2C(C(=O)O)=C(Cl)CS[C@H]12)c1ccccc1 [Cefaclor],promoter activity interaction Z-score,[1]; [7],0.0924 ± 0.14
same,promoter activity interaction Z-score,[1]; [8],-0.0604 ± 0.083
same,promoter activity interaction Z-score,[1]; [9],-0.3379 ± 0.00077
same,promoter activity interaction Z-score,[1]; [10],0.243 ± 0.29
same,promoter activity interaction Z-score,[1]; [11],0.261 ± 0.15
same,promoter activity interaction Z-score,[1]; [12],0.0432 ± 0.23
same,promoter activity interaction Z-score,[2]; [13],0.143 ± 0.35
same,promoter activity interaction Z-score,[2]; [14],-0.548 ± 0.49
same,promoter activity interaction Z-score,[2]; [15],-0.0741 ± 0.49
same,promoter activity interaction Z-score,[2]; [16],-0.204 ± 0.27
same,promoter activity interaction Z-score,[2]; [17],0.403 ± 0.76
same,promoter activity interaction Z-score,[2]; [18],-0.533 ± 0.12
same,promoter activity interaction Z-score,[2]; [7],-0.17 ± 0.038
same,promoter activity interaction Z-score,[2]; [8],0.0114 ± 0.73
same,promoter activity interaction Z-score,[2]; [9],-0.312 ± 0.44
same,promoter activity interaction Z-score,[2]; [10],-0.025 ± 0.62
same,promoter activity interaction Z-score,[2]; [11],-0.475 ± 0.67
same,promoter activity interaction Z-score,[2]; [12],-0.073 ± 1.2
same,promoter activity interaction Z-score,[3]; [13],0.0812 ± 0.014
same,promoter activity interaction Z-score,[3]; [14],0.114 ± 0.011
same,promoter activity interaction Z-score,[3]; [15],0.166 ± 0.057
same,promoter activity interaction Z-score,[3]; [16],0.145 ± 0.29
same,promoter activity interaction Z-score,[3]; [17],0.222 ± 0.12
same,promoter activity interaction Z-score,[3]; [18],0.143 ± 0.22
same,promoter activity interaction Z-score,[3]; [7],0.159 ± 0.22
same,promoter activity interaction Z-score,[3]; [8],0.00336 ± 0.19
same,promoter activity interaction Z-score,[3]; [9],-0.146 ± 0.12
same,promoter activity interaction Z-score,[3]; [10],-0.0654 ± 0.045
same,promoter activity interaction Z-score,[3]; [11],0.255 ± 0.11
same,promoter activity interaction Z-score,[3]; [12],-0.0397 ± 0.37
same,promoter activity interaction Z-score,[4]; [13],-0.564 ± 0.28
same,promoter activity interaction Z-score,[4]; [14],0.134 ± 0.67
same,promoter activity interaction Z-score,[4]; [15],0.613 ± 0.26
same,promoter activity interaction Z-score,[4]; [16],-0.636 ± 0.056
same,promoter activity interaction Z-score,[4]; [17],0.674 ± 0.6
same,promoter activity interaction Z-score,[4]; [18],-0.149 ± 1.3
same,promoter activity interaction Z-score,[4]; [7],0.0751 ± 0.037
same,promoter activity interaction Z-score,[4]; [8],-0.124 ± 0.055
same,promoter activity interaction Z-score,[4]; [9],-0.115 ± 0.33
same,promoter activity interaction Z-score,[4]; [10],-0.727 ± 1.3
same,promoter activity interaction Z-score,[4]; [11],-0.374 ± 0.56
same,promoter activity interaction Z-score,[4]; [12],-0.124 ± 0.67
C[C@@H](O)[C@H]1C(=O)N2C(C(=O)O)=C(S[C@@H]3CN[C@H](C(=O)N(C)C)C3)[C@H](C)[C@H]12 [Meropenem],promoter activity interaction Z-score,[5]; [19],-0.325 ± 0.13
same,promoter activity interaction Z-score,[5]; [20],-0.25 ± 1.2
same,promoter activity interaction Z-score,[5]; [21],-0.499 ± 0.11
same,promoter activity interaction Z-score,[5]; [22],-0.443 ± 0.38
same,promoter activity interaction Z-score,[5]; [23],-0.443 ± 0.2
same,promoter activity interaction Z-score,[5]; [24],0.239 ± 0.72
same,promoter activity interaction Z-score,[5]; [25],-0.429 ± 0.27
same,promoter activity interaction Z-score,[5]; [26],-0.714 ± 0.56
same,promoter activity interaction Z-score,[5]; [27],-0.272 ± 0.31
same,promoter activity interaction Z-score,[5]; [28],-0.463 ± 0.48
same,promoter activity interaction Z-score,[5]; [29],-0.0657
same,promoter activity interaction Z-score,[5]; [30],-1.05 ± 0.84
same,promoter activity interaction Z-score,[6]; [19],-0.112 ± 0.01
same,promoter activity interaction Z-score,[6]; [20],0.0252 ± 0.018
same,promoter activity interaction Z-score,[6]; [21],-0.116 ± 0.077
same,promoter activity interaction Z-score,[6]; [22],-0.229 ± 0.14
same,promoter activity interaction Z-score,[6]; [23],0.415 ± 0.16
same,promoter activity interaction Z-score,[6]; [24],-0.0395 ± 0.041
same,promoter activity interaction Z-score,[6]; [25],0.325 ± 0.09
same,promoter activity interaction Z-score,[6]; [26],0.0746 ± 0.14
same,promoter activity interaction Z-score,[6]; [27],-0.67 ± 0.27
same,promoter activity interaction Z-score,[6]; [28],-0.111 ± 0.099
same,promoter activity interaction Z-score,[6]; [29],-0.153 ± 0.23
same,promoter activity interaction Z-score,[6]; [30],0.149 ± 0.13
same,promoter activity interaction Z-score,[1]; [19],-0.54 ± 0.28
same,promoter activity interaction Z-score,[1]; [20],-0.583 ± 0.092
same,promoter activity interaction Z-score,[1]; [21],-0.754 ± 0.17
same,promoter activity interaction Z-score,[1]; [22],-0.418 ± 0.015
same,promoter activity interaction Z-score,[1]; [23],-0.588 ± 0.17
same,promoter activity interaction Z-score,[1]; [24],-0.0893 ± 0.4
same,promoter activity interaction Z-score,[1]; [25],-0.761 ± 1
same,promoter activity interaction Z-score,[1]; [26],0.398 ± 0.68
same,promoter activity interaction Z-score,[1]; [27],-2.42 ± 0.71
same,promoter activity interaction Z-score,[1]; [28],-1.11 ± 1.2
same,promoter activity interaction Z-score,[1]; [29],-3.33
same,promoter activity interaction Z-score,[1]; [30],-0.548 ± 0.013
same,promoter activity interaction Z-score,[2]; [19],0.101 ± 0.27
same,promoter activity interaction Z-score,[2]; [20],-0.585 ± 0.075
same,promoter activity interaction Z-score,[2]; [21],-0.128 ± 0.22
same,promoter activity interaction Z-score,[2]; [22],-0.321 ± 0.77
same,promoter activity interaction Z-score,[2]; [23],-0.965 ± 0.67
same,promoter activity interaction Z-score,[2]; [24],0.101 ± 0.13
same,promoter activity interaction Z-score,[2]; [25],-0.78 ± 0.081
same,promoter activity interaction Z-score,[2]; [26],0.872 ± 0.96
same,promoter activity interaction Z-score,[2]; [27],-1.9
same,promoter activity interaction Z-score,[2]; [28],-1.13 ± 0.46
same,promoter activity interaction Z-score,[2]; [29],-2.08 ± 0.078
same,promoter activity interaction Z-score,[2]; [30],-1.54 ± 0.12
same,promoter activity interaction Z-score,[3]; [19],-0.0716 ± 0.075
same,promoter activity interaction Z-score,[3]; [20],-0.0983 ± 0.033
same,promoter activity interaction Z-score,[3]; [21],-0.37 ± 0.018
same,promoter activity interaction Z-score,[3]; [22],0.00722 ± 0.14
same,promoter activity interaction Z-score,[3]; [23],-0.334 ± 0.51
same,promoter activity interaction Z-score,[3]; [24],-0.124 ± 0.17
same,promoter activity interaction Z-score,[3]; [25],-0.218 ± 0.073
same,promoter activity interaction Z-score,[3]; [26],0.588 ± 0.26
same,promoter activity interaction Z-score,[3]; [28],-1.21
same,promoter activity interaction Z-score,[3]; [29],-0.982 ± 0.23
same,promoter activity interaction Z-score,[3]; [30],0.387 ± 0.062
same,promoter activity interaction Z-score,[4]; [19],-0.834 ± 0.2
same,promoter activity interaction Z-score,[4]; [20],-1.09 ± 0.39
same,promoter activity interaction Z-score,[4]; [21],-0.937 ± 0.21
same,promoter activity interaction Z-score,[4]; [22],-0.582 ± 0.57
same,promoter activity interaction Z-score,[4]; [23],-0.873 ± 0.14
same,promoter activity interaction Z-score,[4]; [24],-0.075 ± 1
same,promoter activity interaction Z-score,[4]; [25],-1.42 ± 0.33
same,promoter activity interaction Z-score,[4]; [26],-0.223 ± 0.39
same,promoter activity interaction Z-score,[4]; [27],-1.14
same,promoter activity interaction Z-score,[4]; [28],-0.703
same,promoter activity interaction Z-score,[4]; [29],-1.44 ± 0.34
same,promoter activity interaction Z-score,[4]; [30],0.705
